CendR NRP1 mod = modulators of CendR peptide binding to human neuropilin-1; FAM-RPARPAR peptide binding to NRP-1, fluorescence polarization; 360,000 tested, 0.85% active; AID 602438; inhibition, % at 25 µM;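 active means inhibition or corrected inhibition above about 18%, plus a signal ratio from 0.5 to 1.5, limit read from the data, passing the limit was not always enough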
ADAM10 inh = inhibits human ADAM10; O14672; recombinant ADAM10, EDANS/DABCYL FRET peptide cleavage, 3 h; 370,000 tested, 0.62% active; inhibition, % at 7 µM; AID 720582;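 active means inhibition above a per-campaign cutoff equal to the mean of compounds falling between control-based bounds plus 3 SD, cut at about 20% in these data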;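 further: 0% = DMSO wells while the 100% control is not disclosed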
APOBEC3G inh = inhibitors of human APOBEC3G DNA deaminase | Q9HC16 | recombinant A3G, ssDNA deamination FAM/TAMRA fluorescence | inhibition, % at 20 µM | 330,000 tested, 0.28% active | AID 493012;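 active means inhibition of at least 40% at 20 µM, with no more than 30% in the related APOBEC3A deaminase screen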;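 further: plate controls were DMSO wells with A3G for no effect and wells lacking A3G enzyme for full effect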
Target sequence (Q9HC16 whole entry, looked up): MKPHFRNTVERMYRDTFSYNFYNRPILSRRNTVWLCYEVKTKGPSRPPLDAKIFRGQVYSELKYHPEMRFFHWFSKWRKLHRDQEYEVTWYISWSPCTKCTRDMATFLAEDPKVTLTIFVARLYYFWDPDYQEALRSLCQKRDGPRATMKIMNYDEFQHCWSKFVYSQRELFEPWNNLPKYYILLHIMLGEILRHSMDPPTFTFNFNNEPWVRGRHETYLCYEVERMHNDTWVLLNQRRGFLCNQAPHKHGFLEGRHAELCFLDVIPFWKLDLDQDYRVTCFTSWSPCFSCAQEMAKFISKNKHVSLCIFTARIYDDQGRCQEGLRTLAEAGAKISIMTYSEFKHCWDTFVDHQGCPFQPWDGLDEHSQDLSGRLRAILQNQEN
APOBEC3A inh = human APOBEC3A DNA deaminase inhibition; 330,000 tested, 0.41% active; recombinant A3A, FAM/TAMRA ssDNA deamination fluorescence; P31941; inhibition, % at 20 µM;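 active means at least 40% inhibition at 20 µM here, with at most 30% in a related deaminase screen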;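 further: plate controls were A3A with DMSO for no effect and wells lacking A3A enzyme for full effect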
ADAM17 inh = inhibits human ADAM17. P78536. recombinant ADAM17, EDANS/DABCYL FRET peptide cleavage. 370,000 tested, 0.83% active. inhibition, % at 6.95 µM. AID 720648;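 active means inhibition above the mean of compounds lying between control limits plus 3 SD, set per campaign, cut at about 8.5% in these data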;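 further: 0% = DMSO-only wells as the low control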
Starred values were filed as active, the others as inactive; / = not tested or not shown. Most compounds without a hit are left out; they make up all but 2.4% or so of the library.

SMILES | CendR NRP1 mod | ADAM10 inh | APOBEC3G inh | APOBEC3A inh | ADAM17 inh
CCc1cccc(CC)c1NC(=S)Nc1ccccc1 | 20* | -3 | -6 | -4 | -1
Cc1ccc(S(=O)(=O)N2CCC(=O)N(C(COCc3cccc(C)c3)C(C)C)CC2)cc1 (stereo not given) | 24* | 12 | -5 | -2 | 7
Cc1ncc([N+](=O)[O-])n1CCOC(=O)NC(NCc1ccccc1Cl)C(Cl)(Cl)Cl (stereo not given) | 38* | -1 | -9 | -3 | 0
CCOc1ccc(NC(=O)c2cc3ccccc3cc2OC)cc1 | 1 | 5 | 0 | 3 | 2
CN1CCN(C(=O)C2=C[C@@H](c3csc4ccccc34)C[C@@H](OCc3ccc(CO)cc3)O2)CC1 | 3 | -2 | -2 | -2 | -1
O=C1CN(C(=O)C2CCCCC2)C=CN1CCc1ccccc1Br | / | -4 | / | / | -4
COc1cc(Cn2nnc3ccccc32)cc(Br)c1O | 23* | 8 | -3 | 0 | 3
CCCCN(C(=O)c1cc2ccccc2o1)c1c(N)n(CC(C)C)c(=O)[nH]c1=O | 4 | 3 | -5 | -1 | -2
CCc1cc(C(=O)OC)c(NC(=O)c2ccoc2C)s1 | 39* | -12 | 1 | 3 | -3
CCOC(=O)Cn1c(=O)n(Cc2ccco2)c(=O)c2ccc(C(=O)NC3CCCC3)cc21 | 33* | 0 | -7 | -4 | -4
CC(C)C[C@H](NS(=O)(=O)c1ccc(F)cc1F)C(=O)N1CCC[C@H]1C(=O)NCc1ccccc1 | / | -7 | / | / | -2
CCOC(=O)C[C@H]1c2ccc(C(F)(F)F)cc2S(=O)(=O)N1C(C)(C)C | 22* | 5 | -11 | -5 | 2
Cc1ccc(S(=O)(=O)NC[C@H]2CN(S(=O)(=O)c3ccc(C)cc3)[C@@H](Cc3ccccc3)CO2)cc1 | / | 13 | / | / | 6
CC(C)(C)C(=O)N1CCC[C@]2(CC[C@H](CCC#N)O2)C1 | / | -7 | / | / | -2
Cc1ccccc1N1CCN(C2CCCN(C(=O)CCN3CCCCO3)C2)CC1 (stereo not given) | 26* | -12 | -9 | -3 | -3
CCOc1cccc(C(=O)Nc2ccc3ccccc3c2)c1 | 10 | 10 | 3 | 3 | 7
CCN1CCN(S(=O)(=O)c2ccc(Cl)c(C(=O)N(C)C3CCCCC3)c2)CC1 | -1 | 0 | / | / | 2
Cn1ccnc1SCC(=O)Nc1ccc(Cl)cn1 | 18* | 4 | -6 | -3 | 1
CC(Nc1cccc2ccccc12)C(=O)N/N=C/c1ccccn1 (stereo not given) | 40* | -10 | -3 | 0 | 1
CCC(C)[C@H](NC(=O)Nc1cccc(Cl)c1)C(=O)O (stereo not given in full) | 20* | 0 | -10 | -1 | -2
CC1(Cc2cc(Cl)ccc2C(F)(F)F)C(=O)Nc2cc(F)ccc21 (stereo not given) | 2 | / | / | / | /
O=C(COc1ccc(F)cc1)N(Cc1ccc(Cl)cc1)C1CCS(=O)(=O)C1 (stereo not given) | -1 | -3 | -7 | -3 | -1
Cc1ccc(NS(=O)(=O)c2ccc(NC(=O)c3ccccc3C(=O)O)cc2)c(C)c1 | 1 | -2 | 10 | 3 | 0
O=C(N/N=C\C=C\c1ccc2c(c1)OCO2)c1ccc(F)cc1 | 6 | -66 | -6 | -1 | -21
C=CCCC1CN(Cc2ccc(OC)cc2)S(=O)(=O)c2c(cccc2N2CCCCC2)O1 (stereo not given) | / | -21 | / | / | -1
SMILES | CendR NRP1 mod | ADAM10 inh | APOBEC3G inh | APOBEC3A inh | ADAM17 inh
N#CC1=C(N)SC(N)=C(C#N)C1Cc1ccccc1 | 126 | -62 | 48* | -5 | -22
CCN(CC(=O)Nc1cccc(C(C)=O)c1)S(=O)(=O)c1ccc(C)cc1 | 43* | -5 | -3 | -2 | -2
O=C(COC(=O)C1CC1)Nc1ccc(OC(F)F)cc1 | 46* | 6 | -3 | 0 | 1
C[C@H]1[C@@H](C(=O)N2CCCC2)Cc2nc3ccccc3nc2C[C@@H]1c1ccccc1 | / | -6 | / | / | -2
COc1ccc(NC(=O)c2nc[nH]c2C(=O)N2CCC(C)CC2)cc1 | 25* | 0 | -7 | -4 | -1
NS(=O)(=O)c1ccc(CCNC(=O)CNC(=O)c2ccc(Br)o2)cc1 | 19* | / | -10 | -6 | /
Cc1sc(NC(=O)c2ccccc2)c(C(=O)NC(C)C)c1C | -3 | 1 | -9 | -6 | 0
